Compounds with a hit are over-represented: about 3.4% of the library has one in this group of screens.
MITF primary: blocks human microphthalmia-associated transcription factor; AlphaScreen MITF homodimerization, bead proximity signal; inhibition, % at 2.6 µM; actives 0.91% (n = 650,000); in the data active = inhibition above about 50%
FBW7 activator: activators of human E3 ligase FBW7; Q969H0; AlphaScreen FBW7–phospho-cyclin E peptide binding, activator screen; normalized activity (activation), % at 26.1 µM; actives 0.13% (n = 650,000); AID 1259310; in the data active = normalized activity above about 1.9%;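 note: purified mutant Fbw7 with reduced substrate affinity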
GPR151 activ: human GPR151 activation; Q8TDV0; PathHunter beta-arrestin GPR151 cells, luminescence; activation, % at 11.2 µM; actives 1% (n = 650,000); AID 1508602; in the data active = activation above about 4.9%
Target sequence (Q8TDV0 whole entry, looked up): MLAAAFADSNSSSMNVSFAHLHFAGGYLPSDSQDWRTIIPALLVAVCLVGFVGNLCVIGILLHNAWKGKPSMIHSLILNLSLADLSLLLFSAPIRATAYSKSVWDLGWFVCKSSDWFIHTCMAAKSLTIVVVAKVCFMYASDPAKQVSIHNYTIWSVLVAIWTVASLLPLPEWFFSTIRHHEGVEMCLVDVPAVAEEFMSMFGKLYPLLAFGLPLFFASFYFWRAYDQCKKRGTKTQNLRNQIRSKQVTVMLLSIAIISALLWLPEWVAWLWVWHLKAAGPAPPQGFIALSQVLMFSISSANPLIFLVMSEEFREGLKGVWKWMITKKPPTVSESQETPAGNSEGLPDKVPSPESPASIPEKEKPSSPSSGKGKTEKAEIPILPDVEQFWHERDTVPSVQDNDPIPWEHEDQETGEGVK
TEAD-YAP inh: TEAD-YAP interaction inhibition; HEK-TIYL cells, TEAD-Gal4/YAP UAS-luciferase luminescence; inhibition, % at 9.12 µM; actives 1.4% (n = 640,000); in the data active = inhibition above about 32%
A number is an active result; n = inactive.

SMILES | MITF primary | FBW7 activator | GPR151 activ | TEAD-YAP inh
COc1ccc(-c2cnc3ccc(NCc4ccccn4)nn23)cc1 | n | n | n | 45
Cc1cc(C)c2oc(-c3ccc(C)c(NC(=O)CC(C)C)c3)nc2c1 | n | n | n | n
CCOC(=O)c1c(C)oc2ccc(N(C(=O)c3ccncc3)S(=O)(=O)c3ccccc3)cc12 | n | n | n | n
COCCNc1oc(-c2ccccc2)nc1S(=O)(=O)c1ccc(Cl)cc1 | n | n | n | n
COc1cc(C2C(C#N)=C(N)N(c3ccc(C)cc3)C3=C2C(=O)CCC3)cc(OC)c1OC (centres undefined) | n | n | n | 61.1
Nc1nc(-c2ccco2)nn1C(=O)c1ccccc1 | n | 2.0 | n | n
COc1ccc(-c2nc(Nc3ccc(N4CCOCC4)cc3)c3ncn(-c4ccccc4)c3n2)cn1 | n | n | n | 34
Brc1ccc2ncnc(NCCc3ccccc3)c2c1 | n | n | n | 64
CCN1CCN(S(=O)(=O)c2cc(C)ccc2OC)CC1 | n | n | n | n
CC1CCc2c(sc3ncnc(N)c23)C1 (centres undefined) | n | n | n | n
O=C(NN=C1CCCC1)c1n[nH]c2c1CCC2 | n | n | n | 64
C(=N\n1cnnc1)/c1ccc(OCc2cccc3ccccc23)cc1 | n | n | n | n
CCOCCCNC(=O)/C(C#N)=C/c1cc(OC)c(O)c([N+](=O)[O-])c1 | n | n | n | 47.6
CC(=O)c1cccc(NC(=O)CSc2nnc3c4ccccc4n(CCc4ccccc4)c3n2)c1 | n | n | n | 40
Cc1ccc(C)c(C(=O)COC(=O)c2cccc(NC(=O)Cc3ccccc3)c2)c1 | n | n | n | 42
Oc1c(C(c2ccccc2)N2CCOCC2)ccc2cccnc12 (centres undefined) | n | n | n | 87
NS(=O)(=O)c1ccc(N=Cc2c(O)n(Cc3ccco3)c(=O)[nH]c2=O)cc1 | 79 | n | n | n
O=C(C1CC12CCN(Cc1nc3ccccc3[nH]1)CC2)N1CCN(c2ccccc2)CC1 (centres undefined) | n | n | n | n
Cc1cc(Nc2ccc(N3CCOCC3)cc2)nc(Nc2ccc3ncccc3c2)n1 | n | n | n | 57
Cc1cc(OC(=O)c2ccco2)c([N+](=O)[O-])c(=O)[nH]1 | n | n | n | n
CSCCOC(=O)c1[nH]c2c(c1C)C(=O)CC(c1ccccc1)C2 (centres undefined) | n | n | n | 45
c1ccc(-c2nc(NC3CCCCC3)cc(-c3cccnc3)n2)nc1 | n | n | n | 69
Cc1ccccc1CSc1ncccc1C(=O)N1CCN(c2cccc(Cl)c2)CC1 | n | n | n | n
COc1ccc(N(C)S(=O)(=O)c2ccc3c(c2)oc(=O)n3C)cc1 | n | n | n | n
CC1(C)CC(=O)c2sc(NSc3ccccc3[N+](=O)[O-])nc2C1 | n | n | n | n
SMILES | MITF primary | FBW7 activator | GPR151 activ | TEAD-YAP inh
O=C(NCc1ccccc1)C1C2C=CC3(CN(Cc4ccccc4)C(=O)C13)O2 (centres undefined) | n | n | n | n
CCOCCn1ccc2c(OCC(=O)Nc3ccc(F)cc3F)cccc2c1=O | n | n | n | n
CCOC(=O)c1[nH]c(C)c(C(=O)Nc2cc(F)ccc2F)c1C | n | n | n | 42
CCOC(=O)c1c(N2C(N)=C(C#N)C(c3cccnc3)C3=C2CCCC3=O)sc2c1CCCC2 (centres undefined) | n | n | n | n
CC1CCN(CCCC(=O)c2ccc(F)cc2)CC1 | n | n | n | n
COc1ccc(-c2cc(=O)c3c(O)cc(O)cc3o2)cc1O | n | n | n | n
CC(=O)Nc1nc2ccc(NC(=O)c3c([N+](=O)[O-])cnn3C)cc2s1 | n | n | n | 53.0
O=C(CSc1nc2[nH]ncc2c(=O)n1-c1ccccc1)Nc1ccc(Br)cc1 | n | n | n | n
COc1ccc(NC(=O)COc2ccc(/C=N/NC(=S)NC(C)C)cc2OC)cc1 | n | n | n | 33
Nc1nc(SCC(=O)Nc2cccc(Cl)c2)n[nH]1 | n | n | n | n
CC1CN(c2ccc([N+](=O)[O-])cc2S(=O)(=O)N2CC(C)OC(C)C2)CC(C)O1 (centres undefined) | n | n | n | n
Nc1ccc(-c2nc3ncc(Cl)cc3[nH]2)cc1 | n | n | n | 35
COc1ccc(/C=C2\C=C(c3ccccc3)N(c3cccc4ccccc34)C2=O)cc1 | n | n | n | 56.9
O=C(Nc1cnc2cnc(-c3ccc(O)cc3)cn12)c1ccccc1 | n | n | n | n
c1ccc(OCCNc2nc(Nc3ccncn3)nc3nc[nH]c23)cc1 | n | 32.8 | n | n
COc1cccc(NC(=O)Cn2cc(C(C)=O)c3ccccc32)c1 | n | n | n | 48
Cc1nc2c(C)cccn2c1C(=O)NCc1ccc2c(c1)OCO2 | n | n | n | 34
c1cncc(CNc2nc(Nc3cnccn3)nc3c2ncn3-c2ccsc2)c1 | n | n | n | 59.3
C=CCOc1ccccc1CN1CCC(n2nccc2NC(=O)c2ccccc2OC)CC1 | n | n | n | n
Cc1ccc(/C=C2/SC(N3CCN(C)CC3)=NC2=O)cc1 | 57.9 | n | n | n
